# Measurements taken from PubChem BioAssay AID1159580 (chemical genetic matrix, 2015).
# The campaign covered roughly 5,500 compounds. About 2,000 (36%) were called active. Roughly 18% stayed inconclusive and do not appear here. The list shows a part of the results. Unmarked numbers belong to inactive results. No stated cut-off is given here; in the data, active means normalized growth mostly below about 0.91 (no sharp cut-off); inconclusive means no clear call, values can overlap the other calls; inactive means mostly above about 0.92.
# Test: chemical genetic growth profiling, strain panel (AID 1159580);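 further: tested at 20 µM; growth read once vehicle control cultures reached saturation at 30 °C; 1 = growth at the plate median or of vehicle wells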
# Conditions: growth OD
smiles,measurement,setting,value
CC[n+]1c(-c2ccccc2)c2cc(N)ccc2c2ccc(N)cc21,normalized growth,"S. cerevisiae deletion strains, locus YJR075W, strain HOC1, stronger effect = lower value",0.665 (active)
same,normalized growth,"S. cerevisiae deletion strains, locus YKL009W, strain mrt4, stronger effect = lower value",0.867 (active)
same,normalized growth,"S. cerevisiae deletion strains, locus YKL068W, stronger effect = lower value",0.881 (active)
same,normalized growth,"S. cerevisiae deletion strains, locus YKL085W, strain MDH1 (second series), stronger effect = lower value",0.882 (active)
same,normalized growth,"S. cerevisiae deletion strains, locus YKL085W, strain MDH1, stronger effect = lower value",0.882 (active)
same,normalized growth,"S. cerevisiae deletion strains, locus YKL160W, strain elf1, stronger effect = lower value",0.973
same,normalized growth,"S. cerevisiae deletion strains, locus YKL190W, strain CNB1, stronger effect = lower value",0.857 (active)
same,normalized growth,"S. cerevisiae deletion strains, locus YKR001C, strain vps1, stronger effect = lower value",0.929
same,normalized growth,"S. cerevisiae deletion strains, locus YKR026C, strain gcn3, stronger effect = lower value",0.955
same,normalized growth,"S. cerevisiae deletion strains, locus YKR091W, strain srl3, stronger effect = lower value",0.97
same,normalized growth,"S. cerevisiae deletion strains, locus YLL001W, strain dnm1, stronger effect = lower value",0.95
same,normalized growth,"S. cerevisiae deletion strains, locus YLL026W, stronger effect = lower value",0.97
same,normalized growth,"S. cerevisiae deletion strains, locus YLL041C, strain sdh2, stronger effect = lower value",0.972
same,normalized growth,"S. cerevisiae deletion strains, locus YLR027C, strain aat2, stronger effect = lower value",0.979
same,normalized growth,"S. cerevisiae deletion strains, locus YLR039C, strain RIC1, stronger effect = lower value",0.771
same,normalized growth,"S. cerevisiae deletion strains, locus YLR058C, strain SHM2, stronger effect = lower value",0.847 (active)
same,normalized growth,"S. cerevisiae deletion strains, locus YLR102C, strain apc9, stronger effect = lower value",0.942
same,normalized growth,"S. cerevisiae deletion strains, locus YLR113W, strain HOG1, stronger effect = lower value",0.831 (active)
same,normalized growth,"S. cerevisiae deletion strains, locus YLR221C, strain rsa3, stronger effect = lower value",0.936
same,normalized growth,"S. cerevisiae deletion strains, locus YLR258W, strain gsy2, stronger effect = lower value",0.968
same,normalized growth,"S. cerevisiae deletion strains, locus YLR262C, strain YPT6 (second series), stronger effect = lower value",1.01
same,normalized growth,"S. cerevisiae deletion strains, locus YLR262C, strain YPT6, stronger effect = lower value",0.755
same,normalized growth,"S. cerevisiae deletion strains, locus YLR268W, strain sec22, stronger effect = lower value",0.777 (active)
same,normalized growth,"S. cerevisiae deletion strains, locus YLR320W, strain mms22, stronger effect = lower value",0.872 (active)
same,normalized growth,"S. cerevisiae deletion strains, locus YLR330W, strain CHS5, stronger effect = lower value",0.886 (active)
same,normalized growth,"S. cerevisiae deletion strains, locus YLR342W, strain FKS1 (second series), stronger effect = lower value",0.86
same,normalized growth,"S. cerevisiae deletion strains, locus YLR342W, strain FKS1, stronger effect = lower value",0.987
same,normalized growth,"S. cerevisiae deletion strains, locus YLR357W, strain rsc2, stronger effect = lower value",1.04
same,normalized growth,"S. cerevisiae deletion strains, locus YLR370C, strain arc18, stronger effect = lower value",0.955
same,normalized growth,"S. cerevisiae deletion strains, locus YLR371W, strain rom2, stronger effect = lower value",0.917
same,normalized growth,"S. cerevisiae deletion strains, locus YLR384C, strain iki3, stronger effect = lower value",0.966
same,normalized growth,"S. cerevisiae deletion strains, locus YLR418C, strain cdc73, stronger effect = lower value",0.881
same,normalized growth,"S. cerevisiae deletion strains, locus YML016C, strain PPZ1, stronger effect = lower value",0.885 (active)
same,normalized growth,"S. cerevisiae deletion strains, locus YML032C, strain rad52, stronger effect = lower value",0.425 (active)
same,normalized growth,"S. cerevisiae deletion strains, locus YML120C, strain ndi1, stronger effect = lower value",0.96
same,normalized growth,"S. cerevisiae deletion strains, locus YML124C, strain tub3, stronger effect = lower value",0.932 (active)
same,normalized growth,"S. cerevisiae deletion strains, locus YMR058W, strain fet3, stronger effect = lower value",0.973
same,normalized growth,"S. cerevisiae deletion strains, locus YMR078C, strain ctf18, stronger effect = lower value",0.814 (active)
same,normalized growth,"S. cerevisiae deletion strains, locus YMR125W, strain sto1, stronger effect = lower value",0.98
same,normalized growth,"S. cerevisiae deletion strains, locus YMR129W, stronger effect = lower value",0.969
same,normalized growth,"S. cerevisiae deletion strains, locus YMR205C, strain PFK2, stronger effect = lower value",0.831 (active)
same,normalized growth,"S. cerevisiae deletion strains, locus YMR223W, strain ubp8, stronger effect = lower value",0.825 (active)
same,normalized growth,"S. cerevisiae deletion strains, locus YMR231W, strain pep5, stronger effect = lower value",0.986
same,normalized growth,"S. cerevisiae deletion strains, locus YMR307W, strain GAS1, stronger effect = lower value",0.714
same,normalized growth,"S. cerevisiae deletion strains, locus YNL067W, strain RPL9B, stronger effect = lower value",0.805 (active)
same,normalized growth,"S. cerevisiae deletion strains, locus YNL071W, strain lat1, stronger effect = lower value",0.868 (active)
same,normalized growth,"S. cerevisiae deletion strains, locus YNL153C, strain GIM3, stronger effect = lower value",0.888
same,normalized growth,"S. cerevisiae deletion strains, locus YNL183C, strain NPR1, stronger effect = lower value",0.878
same,normalized growth,"S. cerevisiae deletion strains, locus YNL209W, strain ssb2, stronger effect = lower value",0.96
same,normalized growth,"S. cerevisiae deletion strains, locus YNL233W, strain BNI4, stronger effect = lower value",0.841 (active)
same,normalized growth,"S. cerevisiae deletion strains, locus YNL248C, strain rpa49, stronger effect = lower value",0.858 (active)
same,normalized growth,"S. cerevisiae deletion strains, locus YNL250W, strain rad50, stronger effect = lower value",0.662 (active)
same,normalized growth,"S. cerevisiae deletion strains, locus YNL271C, strain bni1, stronger effect = lower value",0.909 (active)
same,normalized growth,"S. cerevisiae deletion strains, locus YNL298W, strain CLA4, stronger effect = lower value",0.881 (active)
same,normalized growth,"S. cerevisiae deletion strains, locus YNL307C, strain MCK1, stronger effect = lower value",0.855 (active)
same,normalized growth,"S. cerevisiae deletion strains, locus YNL322C, strain KRE1 (second series), stronger effect = lower value",0.919
same,normalized growth,"S. cerevisiae deletion strains, locus YNR049C, strain mso1, stronger effect = lower value",0.962
same,normalized growth,"S. cerevisiae deletion strains, locus YNR052C, strain pop2, stronger effect = lower value",0.885 (active)
same,normalized growth,"S. cerevisiae deletion strains, locus YOL006C, strain TOP1, stronger effect = lower value",0.64
same,normalized growth,"S. cerevisiae deletion strains, locus YOL012C, strain htz1",0.55
same,normalized growth,"S. cerevisiae deletion strains, locus YOL147C, strain pex11, stronger effect = lower value",0.898 (active)
same,normalized growth,"S. cerevisiae deletion strains, locus YOR001W, strain rrp6, stronger effect = lower value",0.857 (active)
same,normalized growth,"S. cerevisiae deletion strains, locus YOR061W, strain CKA2, stronger effect = lower value",0.876 (active)
same,normalized growth,"S. cerevisiae deletion strains, locus YOR069W, strain VPS5, stronger effect = lower value",0.891 (active)
same,normalized growth,"S. cerevisiae deletion strains, locus YOR070C, strain gyp1, stronger effect = lower value",0.967
same,normalized growth,"S. cerevisiae deletion strains, locus YOR080W, strain dia2, stronger effect = lower value",0.988
same,normalized growth,"S. cerevisiae deletion strains, locus YOR083W, strain WHI5, stronger effect = lower value",0.948
same,normalized growth,"S. cerevisiae deletion strains, locus YOR106W, strain vam3, stronger effect = lower value",0.966
same,normalized growth,"S. cerevisiae deletion strains, locus YOR136W, strain idh2, stronger effect = lower value",0.964
same,normalized growth,"S. cerevisiae deletion strains, locus YOR144C, strain elg1, stronger effect = lower value",0.906 (active)
same,normalized growth,"S. cerevisiae deletion strains, locus YOR184W, strain ser1, stronger effect = lower value",0.73 (active)
same,normalized growth,"S. cerevisiae deletion strains, locus YOR231W, strain MKK1, stronger effect = lower value",0.898
same,normalized growth,"S. cerevisiae deletion strains, locus YOR265W, strain rbl2, stronger effect = lower value",0.974
same,normalized growth,"S. cerevisiae deletion strains, locus YOR270C, strain vph1, stronger effect = lower value",0.856
same,normalized growth,"S. cerevisiae deletion strains, locus YOR290C, strain snf2, stronger effect = lower value",0.937
same,normalized growth,"S. cerevisiae deletion strains, locus YOR316C, strain cot1, stronger effect = lower value",0.933
same,normalized growth,"S. cerevisiae deletion strains, locus YPL051W, strain arl3, stronger effect = lower value",0.989
same,normalized growth,"S. cerevisiae deletion strains, locus YPL055C, strain LGE1, stronger effect = lower value",0.89
same,normalized growth,"S. cerevisiae deletion strains, locus YPL078C, strain atp4, stronger effect = lower value",1.02
same,normalized growth,"S. cerevisiae deletion strains, locus YPL106C, strain sse1, stronger effect = lower value",0.913
same,normalized growth,"S. cerevisiae deletion strains, locus YPL240C, strain hsp82, stronger effect = lower value",0.97
same,normalized growth,"S. cerevisiae deletion strains, locus YPL256C, strain CLN2, stronger effect = lower value",0.855
same,normalized growth,"S. cerevisiae deletion strains, locus YPR119W, strain clb2, stronger effect = lower value",0.925 (active)
same,normalized growth,"S. cerevisiae deletion strains, locus YPR141C, strain kar3, stronger effect = lower value",0.886 (active)
same,normalized growth,"S. cerevisiae deletion strains, locus YPR163C, strain tif3, stronger effect = lower value",0.781 (active)
same,normalized growth,"S. cerevisiae deletion strains, locus YPR167C, strain met16, stronger effect = lower value",0.864 (active)
same,normalized growth,"S. cerevisiae deletion strains, strain wtn01, stronger effect = lower value",0.795 (active)
same,normalized growth,"S. cerevisiae strains, strain wild type, stronger effect = lower value",0.854 (active)
